Our source for the Potency and activity, negative = cell killing values is PubChem BioAssay (NCATS).

“And” between values parts separate entries of the source, which are not always exact repeats. Equal values may be shown once. Inconclusive results are not listed. A call without a number means that no potency is given here. A structure can be active in one record and inactive in another. A number with no mark means an inactive call. The source made the active and inactive calls. Calls follow the shape of the dose curve; as a rule, active = well fitted curve in the direction sought with a large enough effect; inconclusive = small, poorly fitted or top-dose-only effect, or another doubt; inactive = no such curve, though single readings can be large; an effect the other way counts as inactive or inconclusive.

In one assay the test system is Tov112D. Nature of the assay: Primary qHTS to identify gynecologic anti-cancer compounds using libraries of approved drugs and bioactive compounds (AID 1345084). Also: nearly all actives have a fitted effect of over 55% in size. Also: potency is read from the fitted curve at half-maximal effect. As to conditions: Gynecologic cancer cell panel viability, ATPlite luminescence, 48 h; series mostly up to 57.5 µM. The essentials: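 Luminescence from the ATPlite ATP-monitoring reagent indicates viable cell number; lower signal means cytotoxicity. Cells received compound 16 h after seeding and were exposed for 48 h across five concentrations.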
Regarding `CCN(CC)Cc1nccn1-c1ccc([N+](=O)[O-])cc1C(=O)c1ccccc1Cl`, the Potency entry was “inactive”.
The same measure, in the same setting: the same measure for `Cc1ncc2n1-c1ccc(Cl)cc1C(c1ccccc1F)=NC2`: “inactive”.
For `COC(=O)C1=CCCN(C)C1`, the Potency result was “inactive”.
As for `C=CCN1CC[C@]23CCCC[C@H]2[C@H]1Cc1ccc(O)cc13`, the Potency entry is “inactive”.
Regarding `COc1ccc(OC)c(CC(C)N)c1` (configuration not stated), the Potency result was “inactive”.
Consider `O=C(CCCN1CCC(n2c(=O)[nH]c3ccccc32)CC1)c1ccc(F)cc1`, for which the Potency entry is “inactive”.
Still for that read-out and setting: the same measure for `C#C[C@]1(O)CC[C@H]2[C@@H]3CCC4=CC(=O)CCC4=C3C=C[C@@]21CC`: “inactive”.
In the case of `CN1C(=O)CN=C(c2ccccc2)c2cc(Cl)ccc21`, the Potency entry is “inactive”.
Still for that read-out and setting: the same measure for `C[N+]1(C)[C@@H]2CC[C@H]1CC(OC(=O)C(CO)c1ccccc1)C2` (some centres not stated): “inactive”; for `Clc1ccc(C(OCCN2CCCCC2)c2ccccc2)cc1` (configuration not stated): “inactive”; for `O=C(O)Cc1ccccc1`: “inactive”.
Still for that read-out and setting: the same measure for `C=CC[C@]1(O)CC[C@H]2[C@@H]3CCC4=CC(=O)CCC4=C3C=C[C@@]21C`: “inactive”.
Same read-out and setting: the same measure for `CCN(CC)CCOC(=O)C(C)(c1ccccc1)c1ccccc1`: “inactive”.
On to `CCS(=O)(=O)C(C)(C)S(=O)(=O)CC`, for which the Potency entry is “inactive”.
Still for that read-out and setting: the same measure for `COc1ccc2[nH]cc(CCN(C(C)C)C(C)C)c2c1`: “inactive”; for `CCC1(c2ccccc2)CCC(=O)NC1=O` (configuration not stated): “inactive”.
On the same count and under the same terms, the same measure for `CCCC(C)C1(CC)C(=O)N=C(S)NC1=O` (configuration not stated): “inactive”.
As for `Nc1ccc(N)cc1`, the Potency entry was “inactive”.
The same measure, in the same setting: the same measure for `CNC(=O)NC(O)C(Cl)(Cl)Cl` (configuration not stated): “inactive”; for `CC(C)(O)C(Cl)(Cl)Cl`: “inactive”.
On the same count and under the same terms, the same measure for `Cc1nnc2n1-c1sc(CCC(=O)N3CCOCC3)cc1C(c1ccccc1Cl)=NC2`: “inactive”.
Still for that read-out and setting: the same measure for `COc1cc(CC(C)N)c(OC)cc1Br` (configuration not stated): “inactive”; for `C[C@]12CC[C@H](O)CC1=CC[C@@H]1[C@@H]2CC[C@]2(C)C(=O)CC[C@@H]12`: “inactive”.
Consider `CN(C)C(=O)Oc1cc(OC(=O)N(C)C)cc(C(O)CNC(C)(C)C)c1` (configuration not stated), for which the Potency result was “inactive”.
On the same count and under the same terms, the same measure for `COc1cc(C[C@@H](C)N)c(OC)cc1C`: “inactive”; for `O=C(O)c1nn(Cc2ccc(Cl)cc2Cl)c2ccccc12`: “inactive”.
The same measure, in the same setting: the same measure for `CCCCC1C(=O)NC(=O)N(C2CCCCC2)C1=O` (configuration not stated): “inactive”; for `C[C@]12Cc3nonc3C[C@@H]1CC[C@@H]1[C@@H]2CC[C@@]2(C)[C@H]1CC[C@]2(C)O`: “inactive”; for `Clc1ccc(CO/N=C(\Cn2ccnc2)c2ccc(Cl)cc2Cl)c(Cl)c1`: “inactive”.
On the same count and under the same terms, the same measure for `CN(C)C(=S)SSC(=S)N(C)C`: 12.6 µM (active).
As to `COc1cc(CC(C)N)cc2c1OCO2` (configuration not stated), the Potency entry is “inactive”.
In the case of `C=CCOC(Cn1ccnc1)c1ccc(Cl)cc1Cl` (configuration not stated), the Potency entry was “inactive”.
Still for that read-out and setting: the same measure for `CN1C[C@@H](NS(=O)(=O)N(C)C)C[C@@H]2c3cccc4c3c(cn4C)C[C@H]21`: “inactive”.
For `c1cc2c(c(N3CCNCC3)c1)OCCO2`, the Potency entry is “inactive”.
As for `NCc1cccnc1`, the Potency entry is “inactive”.
As to `C#C[C@]1(O)C=C[C@H]2[C@@H]3CCC4=CC(=O)CC[C@@H]4[C@H]3CC[C@@]21CC`, the Potency entry was “inactive”.
The same measure, in the same setting: the same measure for `C[C@]12C=CC(=O)C=C1CC[C@@H]1[C@@H]2CC[C@@]2(C)[C@H]1CC[C@]2(C)O`: “inactive”; for `CN1C(=O)[C@@H](NC(=O)c2cc3ccccc3[nH]2)N=C(c2ccccc2)c2ccccc21`: “inactive”.
On to `CC(C)NCC(O)c1ccc(N)c(C#N)c1` (configuration not stated), for which the Potency result was “inactive”.
Same read-out and setting: the same measure for `CCc1cc(OC)c(C[C@H](C)N)cc1OC`: “inactive”.

Tested on in another assay: not listed separately
The experiment in a line: Drug repurposing screens with cells derived from glioblastoma tumor samples (AID 1345199). Also: nearly all actives have a fitted effect of over 40% in size. Conditions: GBM patient neurospheres viability, ATP luminescence, 48 h; at 21.2 µM (top of the series); tumour line B. The essentials:
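Primary testing used CD133+ neurospheres from four GBM patients, seven concentrations, 48 h exposure and ATP-based viability; confirmation added three slower-growing patient lines.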
With `O=C(CCCN1CCC(n2c(=O)[nH]c3ccccc32)CC1)c1ccc(F)cc1`, the activity, negative = cell killing was -8.66%.
Regarding `C[N+]1(C)[C@@H]2CC[C@H]1CC(OC(=O)C(CO)c1ccccc1)C2` (some centres not stated), the activity, negative = cell killing is -14.5%.
Same read-out and setting: the same measure for `CN(C)C(=O)Oc1cc(OC(=O)N(C)C)cc(C(O)CNC(C)(C)C)c1` (configuration not stated): -7.15%.

Staying with this assay, now noted: GBM patient neurospheres viability, ATP luminescence, 48 h; at 45.9 µM (top of the series); tumour line B.
As for `CCN(CC)Cc1nccn1-c1ccc([N+](=O)[O-])cc1C(=O)c1ccccc1Cl`, the activity, negative = cell killing is -21%.
On the same count and under the same terms, the same measure for `Cc1ncc2n1-c1ccc(Cl)cc1C(c1ccccc1F)=NC2`: -17.8%; for `COC(=O)C1=CCCN(C)C1`: -5.77%; for `C#C[C@]1(O)CC[C@H]2[C@@H]3CCC4=CC(=O)CCC4=C3C=C[C@@]21CC`: -22.9%.
In the case of `CN1C(=O)CN=C(c2ccccc2)c2cc(Cl)ccc21`, the activity, negative = cell killing is -4.05%.
On the same count and under the same terms, the same measure for `C[N+]1(C)[C@@H]2CC[C@H]1CC(OC(=O)C(CO)c1ccccc1)C2` (some centres not stated): -1.41%.
On to `O=C(O)Cc1ccccc1`, for which the activity, negative = cell killing is -8.63%.
For the molecule `C=CC[C@]1(O)CC[C@H]2[C@@H]3CCC4=CC(=O)CCC4=C3C=C[C@@]21C`, the activity, negative = cell killing was -12.5%.
Still for that read-out and setting: the same measure for `CCN(CC)CCOC(=O)C(C)(c1ccccc1)c1ccccc1`: -27.8%.
On the same count and under the same terms, the same measure for `CCS(=O)(=O)C(C)(C)S(=O)(=O)CC`: -4.87%.
Consider `CCC1(c2ccccc2)CCC(=O)NC1=O` (configuration not stated), for which the activity, negative = cell killing is -10.4%.
Same read-out and setting: the same measure for `CCCC(C)C1(CC)C(=O)N=C(S)NC1=O` (configuration not stated): -11.2%; for `Nc1ccc(N)cc1`: -10.5%; for `CNC(=O)NC(O)C(Cl)(Cl)Cl` (configuration not stated): -2.48%.
The same measure, in the same setting: the same measure for `CC(C)(O)C(Cl)(Cl)Cl`: 4%; for `Cc1nnc2n1-c1sc(CCC(=O)N3CCOCC3)cc1C(c1ccccc1Cl)=NC2`: -14.3% and -9.87%; for `COc1cc(CC(C)N)c(OC)cc1Br` (configuration not stated): -9.73%.
On the same count and under the same terms, the same measure for `C[C@]12CC[C@H](O)CC1=CC[C@@H]1[C@@H]2CC[C@]2(C)C(=O)CC[C@@H]12`: -4.02%; for `O=C(O)c1nn(Cc2ccc(Cl)cc2Cl)c2ccccc12`: -14.7%.
For the molecule `CCCCC1C(=O)NC(=O)N(C2CCCCC2)C1=O` (configuration not stated), the activity, negative = cell killing was 0.883%.
As to `C[C@]12Cc3nonc3C[C@@H]1CC[C@@H]1[C@@H]2CC[C@@]2(C)[C@H]1CC[C@]2(C)O`, the activity, negative = cell killing is -26.1%.
On the same count and under the same terms, the same measure for `C=CCOC(Cn1ccnc1)c1ccc(Cl)cc1Cl` (configuration not stated): -23.6%; for `CN1C[C@@H](NS(=O)(=O)N(C)C)C[C@@H]2c3cccc4c3c(cn4C)C[C@H]21`: -15.4%; for `c1cc2c(c(N3CCNCC3)c1)OCCO2`: -7.8%.
`NCc1cccnc1`: the activity, negative = cell killing was -7.53%.
Same read-out and setting: the same measure for `C#C[C@]1(O)C=C[C@H]2[C@@H]3CCC4=CC(=O)CC[C@@H]4[C@H]3CC[C@@]21CC`: -6.47%; for `C[C@]12C=CC(=O)C=C1CC[C@@H]1[C@@H]2CC[C@@]2(C)[C@H]1CC[C@]2(C)O`: -4.86%.
The same measure, in the same setting: the same measure for `CN1C(=O)[C@@H](NC(=O)c2cc3ccccc3[nH]2)N=C(c2ccccc2)c2ccccc21`: 8.15%; for `CC(C)NCC(O)c1ccc(N)c(C#N)c1` (configuration not stated): -10.3%.
